Consider 20 molecules from PubChem BioAssay.

Values without a mark were called inactive. For some of these results: Results with a measured potency or affinity are listed apart. Calls of active or inactive are those of the source. Unless noted, no rule for the calls is given here.

One may read the inhibition as the relative decrease from the control value, in per cent.

Assay [1] can be described thus: antimalarial activity against Dd2 strain (AID 2302;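 active = growth inhibition above 50% at the single 2 µM test dose, taken to imply half-maximal potency below 2 µM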;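 also: 0% = DMSO untreated growth and 100% = chloroquine plus artemisinin killed control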). The following applies: P. falciparum Dd2 in RBCs, LDH growth readout, 72 h; at 2 µM; stronger effect = higher value.
Assay [2] can be described thus: human hepatoma cell viability loss – ATP luminescence, cytotoxicity control for P. falciparum antimalarial project, primary screen (AID 2303;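 active = inhibition above 50%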;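 also: 0% = DMSO wells and 100% = digitonin-killed cells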). As to conditions: HepG2 viability, 24-48 h, at 10 µM, stronger effect = higher value.
The target in assay [3] is L-lactate dehydrogenase (Plasmodium falciparum (isolate CDC / Honduras)) (UniProt Q27743). As to the kind of experiment: PfLDH activity inhibition – cell lysate, 3D7 strain, counter-screen for P. falciparum growth inhibition project (AID 2304).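 Also: 0% = vehicle and 100% = reference inhibitor.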 As to conditions: P. falciparum 3D7 crude extract, LDH APAD/NBT absorbance; at 2 µM; stronger effect = higher value.
Assay [4] can be described thus: inhibition of 3D7 malaria parasite growth – strain 3D7 (AID 2306).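 Also: 0% = DMSO wells and 100% = chloroquine plus artemisinin control wells.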 As to conditions: P. falciparum 3D7 erythrocytic growth, LDH absorbance, 72 h; at 2 µM; stronger effect = higher value.
Assay [5] addresses Calcium-dependent protein kinase 1 (Plasmodium falciparum (isolate 3D7)) (UniProt P62344). As to the kind of experiment: PfCDPK1 kinase inhibitors, biochemical, TCAMS library (AID 1159585; cut-off not given, nearly all actives have IC50 up to about 0.98 µM;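 also: inhibitors leave more ATP so luminescence rises with inhibition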). As to conditions: recombinant PfCDPK1, Kinase-Glo ATP depletion luminescence. A general note: Kinase-Glo measures the ATP left after a reaction by luminescence.
Assay [6] deals with Plasmodium falciparum protein kinase 6 (PK6, PF3D7_1337100) (UniProt Q8IDW1). The assay can be described thus: PfPK6 kinase inhibitors, biochemical, TCAMS library (AID 1159586). As to conditions: recombinant PfPK6, Kinase-Glo ATP depletion luminescence.
In assay [7] the target is Protein kinase 7 (PK7), Plasmodium falciparum 3D7 (PF3D7_0213400) (UniProt Q7YTF7). The assay can be described thus: inhibition of Plasmodium PK7 catalytic activity – biochemical, TCAMS antimalarial set, Kinase-Glo luminescence (AID 1159587). As to conditions: recombinant PfPK7, Kinase-Glo ATP depletion luminescence.
For assay [8], the target named is Calcium-dependent protein kinase 4 (Plasmodium falciparum (isolate 3D7)) (UniProt Q8IBS5). As to the kind of experiment: PfCDPK4 kinase inhibitors, biochemical, TCAMS library (AID 1159588; cut-off not given, nearly all actives have IC50 up to about 0.91 µM). The following applies: recombinant PfCDPK4, Kinase-Glo ATP depletion luminescence.
Calcium-dependent protein kinase 4 (Plasmodium falciparum (isolate 3D7)), sequence (Q8IBS5 whole entry, looked up): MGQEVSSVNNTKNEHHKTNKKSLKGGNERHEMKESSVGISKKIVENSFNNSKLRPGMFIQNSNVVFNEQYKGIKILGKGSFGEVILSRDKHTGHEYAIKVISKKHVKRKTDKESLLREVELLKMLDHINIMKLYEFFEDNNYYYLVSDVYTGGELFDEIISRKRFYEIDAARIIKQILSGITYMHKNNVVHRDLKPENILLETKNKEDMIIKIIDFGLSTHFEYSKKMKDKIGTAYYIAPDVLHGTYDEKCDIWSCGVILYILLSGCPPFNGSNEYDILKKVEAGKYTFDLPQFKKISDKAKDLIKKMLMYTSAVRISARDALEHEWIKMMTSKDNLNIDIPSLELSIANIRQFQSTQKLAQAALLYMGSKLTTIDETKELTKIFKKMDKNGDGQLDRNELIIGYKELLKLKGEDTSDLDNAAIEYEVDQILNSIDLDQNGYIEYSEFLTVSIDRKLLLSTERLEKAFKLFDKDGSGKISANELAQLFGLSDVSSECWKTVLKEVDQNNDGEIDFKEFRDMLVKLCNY

L-lactate dehydrogenase (Plasmodium falciparum (isolate CDC / Honduras)), sequence (Q27743 whole entry, looked up): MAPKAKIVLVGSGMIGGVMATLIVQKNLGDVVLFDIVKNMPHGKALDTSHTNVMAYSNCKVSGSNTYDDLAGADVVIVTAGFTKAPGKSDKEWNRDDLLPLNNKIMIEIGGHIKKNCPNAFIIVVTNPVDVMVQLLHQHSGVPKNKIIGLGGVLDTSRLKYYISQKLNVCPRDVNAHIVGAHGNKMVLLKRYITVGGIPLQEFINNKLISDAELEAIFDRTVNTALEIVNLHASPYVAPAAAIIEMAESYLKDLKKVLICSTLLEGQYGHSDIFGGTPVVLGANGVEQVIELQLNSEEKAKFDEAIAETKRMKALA
Calcium-dependent protein kinase 1 (Plasmodium falciparum (isolate 3D7)), sequence (P62344 whole entry, looked up): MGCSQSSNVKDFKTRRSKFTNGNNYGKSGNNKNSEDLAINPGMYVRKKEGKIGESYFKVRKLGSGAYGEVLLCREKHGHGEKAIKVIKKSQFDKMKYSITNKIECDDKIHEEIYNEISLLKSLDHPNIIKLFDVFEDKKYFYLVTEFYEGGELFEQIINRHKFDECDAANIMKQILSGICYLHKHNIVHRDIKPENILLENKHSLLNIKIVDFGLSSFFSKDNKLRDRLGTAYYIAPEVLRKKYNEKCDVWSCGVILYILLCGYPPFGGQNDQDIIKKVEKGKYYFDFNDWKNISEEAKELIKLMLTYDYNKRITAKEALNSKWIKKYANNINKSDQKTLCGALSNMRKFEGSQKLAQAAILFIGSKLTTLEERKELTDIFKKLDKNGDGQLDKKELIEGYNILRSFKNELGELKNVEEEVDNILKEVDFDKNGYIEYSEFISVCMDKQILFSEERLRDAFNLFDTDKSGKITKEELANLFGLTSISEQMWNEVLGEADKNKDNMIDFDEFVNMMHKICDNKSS
Plasmodium falciparum protein kinase 6 (PK6, PF3D7_1337100), sequence (Q8IDW1 1-305): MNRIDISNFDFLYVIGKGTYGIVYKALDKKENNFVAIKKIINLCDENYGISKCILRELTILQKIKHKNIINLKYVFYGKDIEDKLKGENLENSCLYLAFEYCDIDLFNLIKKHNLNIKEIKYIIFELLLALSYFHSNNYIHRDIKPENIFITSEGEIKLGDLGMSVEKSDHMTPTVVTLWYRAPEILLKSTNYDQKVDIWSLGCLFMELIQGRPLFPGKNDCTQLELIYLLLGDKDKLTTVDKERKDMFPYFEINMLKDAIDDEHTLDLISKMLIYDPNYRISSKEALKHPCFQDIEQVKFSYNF
Protein kinase 7 (PK7), Plasmodium falciparum 3D7 (PF3D7_0213400), sequence (Q7YTF7 1-343): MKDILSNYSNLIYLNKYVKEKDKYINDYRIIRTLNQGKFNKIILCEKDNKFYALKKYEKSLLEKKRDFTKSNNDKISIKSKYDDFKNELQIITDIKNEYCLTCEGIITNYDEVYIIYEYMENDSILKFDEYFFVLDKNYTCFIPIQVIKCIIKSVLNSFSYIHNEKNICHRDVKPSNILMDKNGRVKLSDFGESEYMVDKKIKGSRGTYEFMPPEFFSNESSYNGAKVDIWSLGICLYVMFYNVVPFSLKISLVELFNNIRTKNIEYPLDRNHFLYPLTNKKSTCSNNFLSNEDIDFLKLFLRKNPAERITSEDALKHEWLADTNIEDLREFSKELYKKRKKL

Take `CCOC(=O)C1CCN(CCCNC(=O)/C(=C/C=C/c2cc3cc(Cl)c(Cl)cc3[nH]2)OC)CC1`: the growth inhibition in assay [1] was 78% (active); in assay [4] it was 87% (active). Moreover, the values for the inhibition in assay [2] and in assay [3] were 23% and -6%, respectively. Moreover, the result in assay [5], in assay [6], in assay [7] and in assay [8] was inactive.
`COc1ccc2ccccc2c1CNCCCCCCNCc1c(OC)ccc2ccccc12`: the figures for the growth inhibition in assay [1] and in assay [4] were 35% and 101% (active), respectively. Besides, the inhibition was 99% (active) in assay [2] and -2% in assay [3]. Moreover, the result in assay [5], in assay [6], in assay [7] and in assay [8] was inactive.
For the molecule `COc1ccc(C(F)(F)F)cc1N1CCN(CCCCNC(=O)c2ccc(NC(=O)c3ccc(Cl)cc3)cc2)CC1`, the growth inhibition in assay [1] was 1%; in assay [4], 94% (active). Also, the inhibition in assay [2] is 12%; in assay [3] it was 8%. The outcome in assay [5], in assay [6], in assay [7] and in assay [8] was inactive.
Consider `O=C(N[C@@H](CC1CCCCC1)C(=O)NC1CCCc2ccccc21)c1ccc(O)c(-c2ccc(Cl)c(Cl)c2)c1` (stereo not given in full), for which the growth inhibition in assay [1] is 99% (active); in assay [4], 98% (active). For the same molecule, the inhibition in assay [2] is 1%; in assay [3] it was -3%. Besides, the result in assay [5], in assay [6], in assay [7] and in assay [8] was inactive.
With `CC(C)OC(=O)c1ccc(NC(=O)N[C@@H](Cc2ccc(O)cc2)C(=O)NC2C[C@H]3CC[C@@H](C2)N3Cc2ccccc2)cc1` (stereo not given in full), the results for the growth inhibition in assay [1] and in assay [4] were 19% and 92% (active), respectively. Besides, the inhibition is 0% in assay [2] and -5% in assay [3]. The outcome in assay [5], in assay [6], in assay [7] and in assay [8] was inactive.
For `Fc1ccc2nc(-c3ccc(-c4ccc(CNCc5cnn(-c6ccccc6)n5)cc4)cc3)[nH]c2c1`, the growth inhibition in assay [1] was 47%; in assay [4], 98% (active). Also, the values for the inhibition in assay [2] and in assay [3] were 41% and 1%, respectively. Moreover, the result in assay [5], in assay [6], in assay [7] and in assay [8] was inactive.
With `N#Cc1cnc2cc(-c3cnc(CNCCN4CCOCC4)s3)ccc2c1Nc1ccc(Oc2ccccc2)cc1`, the growth inhibition in assay [1] is 83% (active); in assay [4], 97% (active). Also, the results for the inhibition in assay [2] and in assay [3] were 30% and 2%, respectively. Besides, the outcome in assay [5], in assay [6], in assay [7] and in assay [8] was inactive.
Take `CCC(=O)N(c1ccccc1)C1CCN(CCCC(NC(=O)c2cc(C(F)(F)F)cc(C(F)(F)F)c2)c2ccc(Cl)c(Cl)c2)CC1` (stereo not given): the growth inhibition in assay [1] is 57% (active); in assay [4], 96% (active). The inhibition was 24% in assay [2] and 0% in assay [3]. Also, the outcome in assay [5], in assay [6], in assay [7] and in assay [8] was inactive.
For the molecule `Cc1ccccc1C1CCN(C2CCC(NC(=O)c3cncc(-c4ccccc4)c3)CC2)CC1` (stereo not given), the figures for the growth inhibition in assay [1] and in assay [4] were 92% (active) and 101% (active), respectively. The inhibition in assay [2] is 27%; in assay [3] it was -1%. Also, the result in assay [5], in assay [6], in assay [7] and in assay [8] was inactive.
For `COc1ccc(S(=O)(=O)Nc2cc(Br)cc3c2OCCC3)cc1N1CCN(C(=O)C(Cl)(Cl)Cl)CC1`, the growth inhibition in assay [1] is 51% (active); in assay [4], 90% (active). Also, the figures for the inhibition in assay [2] and in assay [3] were 4% and -2%, respectively. The outcome in assay [5], in assay [6], in assay [7] and in assay [8] was inactive.
In the case of `Cc1cccc2[nH]c(-c3cccc(-c4ccc(NC(=O)C5CCN(C)CC5)cc4)c3)nc12`, the growth inhibition was 100% (active) in assay [1] and 101% (active) in assay [4]. For the same molecule, the inhibition is 16% in assay [2] and 3% in assay [3]. Further, the result in assay [5], in assay [6], in assay [7] and in assay [8] was inactive.
Consider `CCCCCCN=C(N)c1ccc2nc(-c3ccc(O)cc3)[nH]c2c1`, for which the growth inhibition is 99% (active) in assay [1] and 100% (active) in assay [4]. For the same molecule, the inhibition in assay [2] was -3%; in assay [3], 1%. For the same molecule, the result in assay [5], in assay [6], in assay [7] and in assay [8] was inactive.
As for `COC(=O)c1cccc(NC(=O)NC2CCN(c3ccnc(NCc4ccc(F)cc4)n3)CC2)c1`, the growth inhibition was 39% in assay [1] and 93% (active) in assay [4]. Also, the inhibition was 29% in assay [2] and 5% in assay [3]. The outcome in assay [5], in assay [6], in assay [7] and in assay [8] was inactive.
Regarding `CCOC(=O)c1ccc(NC(=O)Nc2cccc(-c3ccc(-c4nc5ccccc5[nH]4)cc3)c2)cc1`, the values for the growth inhibition in assay [1] and in assay [4] were 86% (active) and 100% (active), respectively. Besides, the results for the inhibition in assay [2] and in assay [3] were 54% (active) and -2%, respectively. Moreover, the outcome in assay [5], in assay [6], in assay [7] and in assay [8] was inactive.
Take `CS(=O)(=O)c1ccc(CNCc2ccc(-c3ccc(-c4nc5ccc(F)cc5[nH]4)s3)cc2)cc1`: the growth inhibition in assay [1] was 97% (active); in assay [4], 102% (active). Also, the inhibition in assay [2] is 22%; in assay [3] it was 0%. For the same molecule, the outcome in assay [5], in assay [6], in assay [7] and in assay [8] was inactive.
As for `CCN(CC)CCNc1ccnc2[nH]c3ccc(C)cc3c12`, the growth inhibition in assay [1] is 81% (active); in assay [4] it was 102% (active). Moreover, the inhibition in assay [2] is 9%; in assay [3], -3%. Moreover, the outcome in assay [5], in assay [6], in assay [7] and in assay [8] was inactive.
As to `CCOC(=O)CCCCCNC[C@H](O)c1ccccc1`, the growth inhibition in assay [1] was 0%; in assay [4], 98% (active). Further, the inhibition in assay [2] is 2%; in assay [3], 5%. Moreover, the outcome in assay [5], in assay [6], in assay [7] and in assay [8] was inactive.
`Cc1cc(N[C@@H](Cc2ccccc2)C(=O)NCc2cccs2)nc(NCCOc2ccccc2)n1`: the growth inhibition in assay [1] is 31%; in assay [4], 93% (active). The inhibition in assay [2] was 2%; in assay [3], -3%. In addition, the outcome in assay [5], in assay [6], in assay [7] and in assay [8] was inactive.
Take `COc1ccc2nccc([C@@H](O)CN3CCC(NC(=O)/C=C/c4cccc(C)c4)CC3)c2c1`: the growth inhibition in assay [1] was 28%; in assay [4] it was 84% (active). The inhibition in assay [2] was 16%; in assay [3], -2%. Moreover, the result in assay [5], in assay [6], in assay [7] and in assay [8] was inactive.
For the molecule `NCCc1cccc(-c2cnc3[nH]cc(-c4ccc(C(=O)O)cc4)c3c2)c1`, the growth inhibition in assay [1] was 98% (active); in assay [4], 99% (active). The inhibition is 4% in assay [2] and -2% in assay [3]. In addition, the result in assay [5], in assay [6], in assay [7] and in assay [8] was inactive.
